Source: PubChem BioAssay (NCI)
The panel holds about 83,000 compounds, 20% with a hit somewhere; the sample as a whole holds those more often.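 Step 1: grow cells in 96-well plates. Step 2: add test compound at a single concentration. Step 3: incubate 48 h. Step 4: record percent growth.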 Active and inactive are the calls of the source. How the source made its calls: active means growth percent below 10; inactive means the rest.

How the values were obtained:
Test in all cases: NCI-60 one-dose screen, 48 h (100 = growth as untreated, 0 = no growth, -100 = all killed)
Settings in all cases: 10 µM unless noted
[1] = system: HCT-15 colon
[2] = system: HT29 colon
[3] = system: SNB-75 CNS
[4] = system: SNB-19 CNS
[5] = system: U251 CNS
[6] = system: PC-3 prostate
[7] = system: SK-MEL-5 melanoma
[8] = system: LOX IMVI melanoma
[9] = system: SK-MEL-28 melanoma
[10] = system: UACC-62 melanoma

Measured: growth

CC[C@H](C)[C@H](NC(=O)[C@H](CCCNC(=N)N)NC(=O)[C@H](Cc1c[nH]c2ccccc12)NC(=O)[C@@H](NC(=O)[C@H](CCCCN)NC(=O)[C@H](CCCCN)NC(=O)[C@@H](NC(=O)[C@@H](NC(=O)[C@@H](NC(=O)[C@H](CCCCN)NC(=O)[C@H](Cc1ccccc1)NC(=O)[C@H](CCCCN)NC(=O)[C@H](CCCCN)NC(=O)[C@H](Cc1ccccc1)NC(=O)[C@@H](NC(=O)[C@@H](N)CCCCN)[C@@H](C)CC)[C@@H](C)O)[C@@H](C)CC)[C@@H](C)CC)C(C)C)C(=O)N[C@@H](Cc1ccccc1)C(=O)NCC(=O)N[C@@H](CCCNC(=N)N)C(=O)N[C@@H](Cc1ccccc1)C(N)=O
active: [1] -43% | [2] -35.7% | [3] -34% | [4] -35.9% | [5] -44.1% | [6] -25.9% | [7] 3.57% | [8] -11% | [9] -31.7%

O=C(CN1CCN(c2cc3c(cc2F)c(=O)c(C(=O)O)cn3C2CC2)CC1)N/N=C/c1ccncc1
inactive: [1] 97.5% | [2] 97.8% | [3] 89.1% | [4] 92.8% | [5] 98.8% | [6] 91.7% | [7] 96.9% | [8] 99.8% | [9] 106%

O=C1NC(=C(Cl)Cl)/C(=N/S(=O)(=O)N2CCCCC2)N1
active: [1] -79% | [2] -75.8% | [5] -45.1% | [8] -56.6%
inactive: [3] 93.5% | [4] 60.9% | [6] 28.5% | [7] 82%

CN(C)c1ccc(C(=NO)c2ccc(N(C)C)cc2)cc1
active: [2] 5.39%
inactive: [1] 24.4% | [3] 53.6% | [4] 46.3% | [5] 28.1% | [6] 58% | [7] 14.5% | [10] 28.1% | [8] 43.1% | [9] 56.3%

CCN(CC)CCCC(C)Nc1ccc2cc(OC)ccc2n1 (configuration not stated)
inactive: [1] 103% | [2] 106% | [3] 89.8% | [4] 106% | [5] 97.9% | [6] 95.4% | [7] 107% | [8] 102% | [9] 108%

O=C(Nc1nc(C(=O)N2CCN(C(c3ccccc3)c3ccccc3)CC2)cs1)c1ccc(NC2CCCCC2)c([N+](=O)[O-])c1
inactive: [1] 96.9% | [2] 86.1% | [3] 86.1% | [4] 85.9% | [5] 83.5% | [6] 76.1% | [7] 60.6% | [8] 91.5% | [9] 100%

CCOC(=O)c1c(NC(=O)c2ccc(OC)cc2)sc2c(CN(C)C)c(O)ccc12
inactive: [1] 52.5% | [2] 13.9% | [3] 67.7% | [4] 89% | [5] 79.5% | [6] 78.9% | [7] 81.3% | [8] 61.3%
active: [9] -30.4%

COc1ccc(-c2nnc(SCC(=O)Nc3ccc(/C(C)=N\O)cc3)n2-c2ccccc2)cc1OC
active: [3] -16.5%
inactive: [1] 98.6% | [2] 91.2% | [4] 75.8% | [5] 34.4% | [6] 110% | [7] 94.6% | [10] 82.8% | [8] 80.1% | [9] 87.3%

CCOC(=O)C1CCN(c2ccc(N3C[C@@H](CNCc4ccc(C(=N)N)cc4)OC3=O)cc2)CC1
inactive: [1] 102% | [2] 105% | [3] 83.8% | [4] 98.9% | [5] 104% | [6] 94.4% | [7] 103% | [10] 97.3% | [8] 96.4% | [9] 105%

CC(C)c1ccc(-n2c(=S)[nH]c3sc4c(c3c2=O)CCC(=O)C4)cc1
active: [6] 7.63%
inactive: [1] 45.9% | [2] 109% | [3] 41.6% | [4] 26.4% | [5] 11.8% | [7] 27.9% | [8] 43.3%

COc1cccc(OC)c1Oc1c(-c2nc3ccccc3s2)c(C)nn1-c1ccccc1
inactive: [1] 51.7% | [2] 71.2% | [3] 74.8% | [4] 92.7% | [5] 84.8% | [6] 51.1% | [10] 56.2% | [8] 62.9%

O=C(Nc1cccnc1Nc1ccc(Cl)cc1)c1cn(Cc2ccc(F)cc2)nn1
inactive: [1] 95.4% | [2] 113% | [3] 94.6% | [4] 95.9% | [5] 99% | [6] 94.5% | [10] 100% | [8] 104% | [9] 115%

COc1cc2c(/C=C3\C(=O)Nc4ccccc43)c(C(=O)O)[nH]c2cc1C
inactive: [1] 105% | [2] 89.8% | [3] 66.3% | [4] 113% | [5] 96.4% | [6] 79.8% | [10] 84.3% | [8] 92.7% | [9] 81.6%
